Test results reported in the supplement of paper PMC10849652.
The full data set covers some 7,900 targets. This sample favours those with a hit. About 0.6% of all pairs of compound and target were hits.

Experiments:
Experiment in all cases: log2 fold change, soluble protein after heating vs DMSO (PISA); higher = thermal stabilisation; K562 cells, 10 uM, 30 min; active = over 0.2 and 3.5 SD of the protein, either way, in both replicates (recomputed)
[1] = compound: C1=CC=C(C=C1)[C@H](COC2=CC3=C(C=C2)NC(=O)N3)NC(=O)C4=CC=CN(C4=O)CC5=CC(=C(C=C5)F)F
How it was run: (§1)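 K562 cells (2×10^6 cells/mL) were treated with 10 μM compound for 30 min, and aliquots were heated for 3 min over 48°C-58°C. Pooled aliquots were extracted in PBS with 0.5% NP-40 at 4°C, and the supernatant after 21,000xg for 90 min was measured by TMTpro 16plex LC-MS/MS with channel sums equalised. Reported thermal stability, relative to control samples and from duplicates, is a log2 fold change.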

[2] = compound: CC1=C(SC2=C1C(=N[C@H](C3=NN=C(N32)C)CC(=O)N)C4=CC=C(C=C4)Cl)C
How it was run: as §1

[3] = compound: CC1=C2C(=CC=C1)N=C(N(C2=O)C3=CC=CC=C3C)CN4C=NC5=C(N=CN=C54)N
How it was run: as §1

[4] = compound: Cc1sc2c(c1C)C(c1ccc(Cl)cc1)=N[C@@H](CC(=O)OC(C)(C)C)c1nnc(C)n1-2
How it was run: as §1

[5] = compound: c1ccc([C@@H]2C[C@H]2NC2CCNCC2)cc1
How it was run: as §1

Measured: log2 fold change

HDHD2 (UniProt Q9H0R4)
Chain of UniProt Q9H0R4 (Q9H0R4 whole entry, looked up): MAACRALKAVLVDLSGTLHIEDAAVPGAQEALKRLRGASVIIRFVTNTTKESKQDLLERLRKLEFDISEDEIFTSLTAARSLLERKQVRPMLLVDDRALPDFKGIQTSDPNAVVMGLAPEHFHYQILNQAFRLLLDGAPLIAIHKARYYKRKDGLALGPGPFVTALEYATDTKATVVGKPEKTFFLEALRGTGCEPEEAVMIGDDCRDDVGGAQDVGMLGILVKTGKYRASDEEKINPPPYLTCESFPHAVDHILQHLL
inactive: [1] -0.044 | [2] 0.006 | [3] -0.003 | [4] 0.03 | [5] -0.031

HPCAL1 (UniProt P37235)
inactive: [1] 0.007 | [2] -0.011 | [3] 0.047 | [4] -0.011 | [5] 0.032

GLS (UniProt O94925)
Chain of UniProt O94925 (O94925 whole entry, looked up): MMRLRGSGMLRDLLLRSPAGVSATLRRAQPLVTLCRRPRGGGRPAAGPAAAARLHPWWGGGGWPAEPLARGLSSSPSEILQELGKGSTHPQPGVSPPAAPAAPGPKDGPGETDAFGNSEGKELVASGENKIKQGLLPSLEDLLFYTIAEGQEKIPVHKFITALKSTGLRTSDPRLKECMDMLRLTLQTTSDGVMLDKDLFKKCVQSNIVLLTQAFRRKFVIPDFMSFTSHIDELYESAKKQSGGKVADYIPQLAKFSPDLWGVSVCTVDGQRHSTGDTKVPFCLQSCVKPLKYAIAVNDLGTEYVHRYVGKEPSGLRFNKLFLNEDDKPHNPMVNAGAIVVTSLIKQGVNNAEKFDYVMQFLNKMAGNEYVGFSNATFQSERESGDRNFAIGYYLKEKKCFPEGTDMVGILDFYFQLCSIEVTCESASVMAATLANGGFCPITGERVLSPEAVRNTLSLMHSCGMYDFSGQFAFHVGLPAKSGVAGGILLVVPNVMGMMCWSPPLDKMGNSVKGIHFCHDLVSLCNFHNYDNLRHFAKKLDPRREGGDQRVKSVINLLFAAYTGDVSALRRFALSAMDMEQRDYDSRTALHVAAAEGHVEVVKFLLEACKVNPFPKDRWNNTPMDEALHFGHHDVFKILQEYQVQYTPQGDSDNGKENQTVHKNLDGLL
inactive: [1] -0.022 | [2] 0.114 | [3] 0.138 | [4] 0.013 | [5] 0.082

GOLPH3 (UniProt Q9H4A6)
Chain of UniProt Q9H4A6 (Q9H4A6 whole entry, looked up): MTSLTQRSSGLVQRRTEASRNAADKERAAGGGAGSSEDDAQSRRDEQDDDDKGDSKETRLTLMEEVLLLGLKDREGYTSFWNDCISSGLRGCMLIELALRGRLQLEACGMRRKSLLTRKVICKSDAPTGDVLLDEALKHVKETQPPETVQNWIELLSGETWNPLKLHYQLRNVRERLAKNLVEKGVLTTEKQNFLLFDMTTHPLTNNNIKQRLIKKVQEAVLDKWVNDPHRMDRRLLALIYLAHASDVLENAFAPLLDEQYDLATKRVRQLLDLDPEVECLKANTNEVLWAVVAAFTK
inactive: [1] -0.035 | [2] 0.06 | [3] 0.04 | [4] -0.077 | [5] -0.021

GGA2 (UniProt Q9UJY4)
Chain of UniProt Q9UJY4 (Q9UJY4 whole entry, looked up): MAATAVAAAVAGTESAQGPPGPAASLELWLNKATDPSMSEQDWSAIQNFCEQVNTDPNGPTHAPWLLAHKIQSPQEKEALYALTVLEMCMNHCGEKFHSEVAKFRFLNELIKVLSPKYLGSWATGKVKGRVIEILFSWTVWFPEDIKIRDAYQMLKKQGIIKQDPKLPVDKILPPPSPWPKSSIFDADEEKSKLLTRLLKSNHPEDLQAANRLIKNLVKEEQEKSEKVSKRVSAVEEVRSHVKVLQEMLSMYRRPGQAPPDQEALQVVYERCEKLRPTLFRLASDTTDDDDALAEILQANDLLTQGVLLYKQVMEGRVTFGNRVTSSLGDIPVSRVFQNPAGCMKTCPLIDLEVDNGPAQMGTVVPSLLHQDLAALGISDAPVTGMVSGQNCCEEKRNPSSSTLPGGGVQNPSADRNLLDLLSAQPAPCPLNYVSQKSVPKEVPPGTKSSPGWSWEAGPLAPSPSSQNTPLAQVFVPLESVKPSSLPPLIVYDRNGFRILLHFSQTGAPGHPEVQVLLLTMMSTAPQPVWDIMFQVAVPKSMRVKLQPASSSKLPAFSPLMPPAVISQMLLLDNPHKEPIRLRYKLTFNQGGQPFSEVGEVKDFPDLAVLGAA
inactive: [1] -0.023 | [2] 0.014 | [3] -0.035 | [4] 0.041 | [5] -0.047

GSTO1 (UniProt P78417)
Chain of UniProt P78417 (P78417 whole entry, looked up): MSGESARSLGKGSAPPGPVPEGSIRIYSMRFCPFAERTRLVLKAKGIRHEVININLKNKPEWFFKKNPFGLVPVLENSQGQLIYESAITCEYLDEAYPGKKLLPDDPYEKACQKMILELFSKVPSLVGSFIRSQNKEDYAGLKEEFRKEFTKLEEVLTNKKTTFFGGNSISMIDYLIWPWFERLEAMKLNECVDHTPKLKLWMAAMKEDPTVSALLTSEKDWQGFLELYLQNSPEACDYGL
inactive: [1] -0.024 | [2] 0.028 | [3] -0.002 | [4] -0.013 | [5] 0.007

FBXO7 (UniProt Q9Y3I1)
Chain of UniProt Q9Y3I1 (Q9Y3I1 whole entry, looked up): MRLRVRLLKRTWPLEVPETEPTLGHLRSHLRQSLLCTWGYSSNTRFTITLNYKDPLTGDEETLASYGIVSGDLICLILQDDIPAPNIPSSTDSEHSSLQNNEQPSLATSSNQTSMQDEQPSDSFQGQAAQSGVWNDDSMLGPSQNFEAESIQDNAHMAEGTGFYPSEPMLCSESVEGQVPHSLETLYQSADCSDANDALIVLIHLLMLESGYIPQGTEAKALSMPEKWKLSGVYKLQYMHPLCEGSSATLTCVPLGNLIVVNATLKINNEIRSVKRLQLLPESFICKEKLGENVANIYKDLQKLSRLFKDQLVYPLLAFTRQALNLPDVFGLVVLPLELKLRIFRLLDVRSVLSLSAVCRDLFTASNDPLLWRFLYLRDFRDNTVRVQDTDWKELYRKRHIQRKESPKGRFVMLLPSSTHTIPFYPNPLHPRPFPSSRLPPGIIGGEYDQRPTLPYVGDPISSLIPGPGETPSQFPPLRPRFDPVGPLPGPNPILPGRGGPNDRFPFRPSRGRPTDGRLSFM
inactive: [1] -0.002 | [2] 0.033 | [3] 0.045 | [4] -0.033 | [5] 0.024

GPD1 (UniProt P21695)
Chain of UniProt P21695 (P21695 whole entry, looked up): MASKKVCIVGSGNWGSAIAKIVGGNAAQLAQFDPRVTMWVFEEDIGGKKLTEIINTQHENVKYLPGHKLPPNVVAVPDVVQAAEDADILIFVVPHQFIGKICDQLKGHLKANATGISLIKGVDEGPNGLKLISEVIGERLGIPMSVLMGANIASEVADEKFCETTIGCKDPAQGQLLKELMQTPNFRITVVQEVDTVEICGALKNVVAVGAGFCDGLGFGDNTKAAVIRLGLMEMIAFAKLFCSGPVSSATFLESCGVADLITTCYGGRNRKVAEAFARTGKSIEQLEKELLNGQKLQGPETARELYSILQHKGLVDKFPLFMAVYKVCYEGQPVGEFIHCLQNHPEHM
inactive: [1] 0.095 | [2] 0.028 | [3] 0.123 | [4] -0.019 | [5] -0.238

GDPD1 (UniProt Q8N9F7)
Chain of UniProt Q8N9F7 (Q8N9F7 whole entry, looked up): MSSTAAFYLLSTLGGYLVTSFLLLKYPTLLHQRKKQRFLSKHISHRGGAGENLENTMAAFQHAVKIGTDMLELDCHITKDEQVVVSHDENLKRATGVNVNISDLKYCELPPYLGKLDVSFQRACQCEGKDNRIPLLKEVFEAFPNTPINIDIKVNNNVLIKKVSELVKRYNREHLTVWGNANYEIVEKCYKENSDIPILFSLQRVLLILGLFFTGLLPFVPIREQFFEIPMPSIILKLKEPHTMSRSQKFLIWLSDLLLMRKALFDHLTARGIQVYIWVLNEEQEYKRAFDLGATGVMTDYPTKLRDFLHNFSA
inactive: [1] -0.054 | [2] 0.003 | [3] 0.057 | [4] -0.024 | [5] 0.034
